Measurements taken from PubChem BioAssay (Tox21).
Results filed as inconclusive are left out. Calls of active or inactive are those of the source. Calls come from the whole dose curve; as a rule, active = well fitted cell-killing curve with a large enough effect in the repeat runs; inconclusive = weak or mixed curves, or effect the other way; inactive = flat fitted curve, though single readings scatter.

assay: qHTS RealTime-Glo MT Cell Viability Assay in HEK293 cells - 40 hour (AID 1224874); details: RealTime-Glo luminescence; max response: hits give low values; note: nearly all actives have a fitted effect of over 50% in size
Description: U.S. Tox21 Program National Center for Advancing Translational Sciences [NCATS] NIH Chemical Genomics Center [NCGC] U.S. Environmental Protection Agency [EPA] National Institutes of Environmental Health Sciences [NIEHS] National Toxicology Program [NTP] U.S. Food and Drug Administration [FDA] Tox21 Assay Overview: Measure of cell viability is critical in the cell-base assay. Analysis of cell viability is necessary for the characterization of cell responses to cytotoxic drugs and environmental stress. A RealTime-Glo MT Cell Viability Assay to monitor cell viability in real time of continues cell culture during 40 hours of compound treatment was used to screen Tox21 10K library compounds in Hek293 cells. The RealTime-Glo MT Cell Viability Assay is a nonlytic, homogeneous, bioluminescent method to measure cell viability in real time using a simple, plate-based method. The assay involves adding NanoLuc luciferase and a cell-permeant prosubstrate to cells in culture. Viable cells reduce the proprietary prosubstrate to generate a substrate for NanoLuc luciferase. This substrate diffuses from cells into the surrounding culture medium, where it is rapidly used by the NanoLuc Enzyme to produce a luminescent signal. The signal correlates with the number of viable cells, making the assay well suited for cytotoxicity studies.
Tox21 Assay Protocol Summary: The mixture of Hek293 cell suspension and reagents were dispensed at 600cells/6 ul/well in 1536-well tissue culture treated black solid bottom plates using a Multidrop dispenser. After the assay plates were incubated at a 37 C/5% CO2 incubator for 5 hours, 23 nL of compounds dissolved in DMSO, positive and negative controls was transferred to the assay plate by a pintool work station. The plates were incubated at 37 C for 40 hours. The luminescence intensity were measured at 0h, 8h, 16h, 24h, 32h and 40h time points using ViewLux plate reader during compound treatment.
% is set by controls: 0 for no effect and ±100 for the full control effect; potency is the fitted concentration of half-maximal effect.

| Structure (SMILES) | max response | Potency |
| --- | --- | --- |
| CC(C)OC(=O)OCOP(=O)(CO[C@H](C)Cn1cnc2c(N)ncnc21)OCOC(=O)OC(C)C | 2.48% (inactive) |  |
| CC(C)=CCC/C(C)=C/COC=O | 0.565% (inactive) |  |
| C/C=C(\C)C(=O)OCCc1ccccc1 | -3.34% (inactive) |  |
| CN(C)CCCCl | 0.853% (inactive) |  |
| CN(C)CCN(C)CCO | 5.64% (inactive) |  |
| Cn1c(=O)c2[nH]c(Br)nc2n(C)c1=O | 4.15% (inactive) |  |
| COc1cc2c(cc1OC)C(=O)C(CC1CCN(Cc3ccccc3)CC1)C2 (stereo not given) |  | 23.9 µM (active) |
| CC(C)NCC(O)c1ccc2ccccc2c1 (stereo not given) | -5.31% (inactive) |  |
| C/C=C(\C)C(C)=O | 0.603% (inactive) |  |
| C=CCN1C[C@H](C(=O)N(CCCN(C)C)C(=O)NCC)C[C@@H]2c3cccc4[nH]cc(c34)C[C@H]21 | 0.226% (inactive) |  |
| ONc1ccccc1 | -13.8% (inactive) |  |
| CC(C)=CCC[C@@](C)(O)[C@H]1CC=C(C)CC1 | -0.631% (inactive) |  |
| COC(=O)/C=C\C(=O)O | 0.0191% (inactive) |  |
| OCC(O)CN1CCN(c2ccccc2)CC1 (stereo not given) | 1.76% (inactive) |  |
| Cc1c(N)cccc1Cl | 5.05% (inactive) |  |
| Cc1ccnc(N)c1 | -4.39% (inactive) |  |
| CCCCCCCCCCCCCCC(=O)NC(CO)CCCCCCCCCCCCCC (stereo not given) | 5.76% (inactive) |  |
| Cc1c(C(=O)c2c[nH]n(C)c2=O)ccc(S(C)(=O)=O)c1C1=NOCC1 | 2.86% (inactive) |  |
| O=Cc1ccccc1Cl | 4.59% (inactive) |  |
| COc1cc(/C=C/C(N)=O)cc(OC)c1OC | -21.8% (inactive) |  |

| Structure (SMILES) | max response | Potency |
| --- | --- | --- |
| CC(C)C1OCCN1CCOC(=O)NCCCCCCNC(=O)OCCN1CCOC1C(C)C (stereo not given) | 1.59% (inactive) |  |
| Nc1nnnn1-c1ccccc1 | 0.0553% (inactive) |  |
| CC(=O)O[Si](C)(OC(C)=O)OC(C)=O | 7.61% (inactive) |  |
| CCOc1ccccc1OCC1CNCCO1 (stereo not given) | 2.19% (inactive) |  |
| CCCCCC(C)O (stereo not given) | 6.06% (inactive) |  |
| C=CCCCCCCCCC(=O)OCCCC | 7.61% (inactive) |  |
| CC(=O)O[C@H]1C[C@@H]2CC[C@@]1(C)C2(C)C | 4.28% (inactive) |  |
| C=CCOC(=O)CCCCCC | 3.28% (inactive) |  |
| CCCCCCC1(C)CCC(=O)O1 (stereo not given) | 3.32% (inactive) |  |
| CC(=O)OC1CCCCC1C(C)(C)C (stereo not given) | 3.56% (inactive) |  |
| Cc1ccc(N)cc1S(=O)(=O)O | 7.16% (inactive) |  |
| CN(C)C(C)(C)CO | 1.89% (inactive) |  |
| C[C@@H](O)C(=O)O | 3.5% (inactive) |  |
| Cc1cc(C)c(C(=O)O)c(C)c1 | 1.4% (inactive) |  |
| C=C(C)[C@@H]1CC=C(C)C(=O)C1 | -8.2% (inactive) |  |
| COC(C)(OC)OC | 5.48% (inactive) |  |
| CC(=O)OC(C)=O | 9.5% (inactive) |  |
| CCOC(CN1CCN(CC(C)C(=O)c2ccccc2)CC1)c1ccccc1 (stereo not given) | -27.6% (inactive) |  |
| CO/N=C(/C(=O)N[C@@H]1C(=O)N2C(C(=O)[O-])=C(C[n+]3ccn4ncccc43)CS[C@H]12)c1nsc(N)n1 | 6.83% (inactive) |  |
| O=C(CCCCC(=O)Nc1c(I)cc(I)c(C(=O)O)c1I)Nc1c(I)cc(I)c(C(=O)O)c1I | -12.6% (inactive) |  |
